From PubChem BioAssay AID485284 (NMMLSC, 2010) come the findings set out here.

Structures are written as SMILES. Measured potencies and affinities stand elsewhere.

A short description of the assay: loss of vesicle association with mouse CD8+ T cells – mouse 2C CD8+ T cells, flow cytometry, dose response (AID 485284).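 Also: drosophila derived vesicles carrying Ld MHC with QL9 peptide plus B7-1 and ICAM-1; vesicle binding seen as anti-B7-1 PE fluorescence on CD8 gated cells.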 Particulars: 2C mouse CD8+ T cell-exosome binding; at 45 µM (top of the series). A general note: A flow cytometer gives signals particle by particle.
Take `COc1ccc(NC(=O)[C@H](C)NC(=O)C2CCN(S(=O)(=O)c3ccc(C)cc3)CC2)cc1`: the binding remaining, % of control worked out at 108%. For the compound `COc1ccc(CN2C(=O)C(C)Nc3ncnc(N4CCN(c5ccccn5)CC4)c32)cc1` (configuration not stated), the binding remaining, % of control was found to be 22%. Consider `CN(CC(=O)Nc1cc(S(=O)(=O)N2CCCC2)ccc1Cl)Cc1ccc2c(c1)OCO2`, for which the binding remaining, % of control is 63%. Turning to `O=C(NNS(=O)(=O)c1ccc2ccccc2c1)c1cccs1`, the binding remaining, % of control came out at 42.6%. Regarding `C=CCNC(=S)Nc1sc2c(c1C(N)=O)CCCC2`, the binding remaining, % of control stood at 163%.

Turning to `NC(=O)NC(=O)COC(=O)CN1C(=O)C2CCCCC2C1=O` (configuration not stated), the binding remaining, % of control was determined as 164%. In the case of `O=C(NCc1ccccc1C(F)(F)F)C1CCC(=O)N(CCCc2ccccc2)C1` (configuration not stated) it was 90.8%. For `COc1ccc(N2CC(C(=O)N[C@@H](C)C(=O)NCc3ccccc3OC)CC2=O)cc1` (some centres not stated), the binding remaining, % of control is 24.3%.

For the compound `CCOc1ccc(CCNC(=O)c2cccc(-n3cnnn3)c2)cc1OCC`, the binding remaining, % of control was 164%.

As to `Cc1ccccc1C(=O)NCC(=O)N1CCN(C/C=C/c2ccccc2)CC1`, the binding remaining, % of control came out at 42.6%. As to `Cc1ccc(C(C)n2cc(C(=O)NCCN3CCN(C)CC3)nn2)cc1` (configuration not stated), the binding remaining, % of control was found to be 144%.

As to `CCOc1ccc(C(=O)NNC(=O)CN2C(=O)C3CC=CCC3C2=O)cc1OC` (configuration not stated), the binding remaining, % of control came out at 194%. With `COc1ccc(C(O)c2coc3ccc(O)c(CN(C)C)c23)cc1` (configuration not stated), the binding remaining, % of control is 113%. In the case of `COc1ccccc1CNC(=O)c1ccc(N(C)S(=O)(=O)c2ccc(C)cc2)cc1` it was 156%.

In the case of `CCOC(=O)c1c(N2C(=O)CC(Sc3ccccc3C(=O)O)C2=O)sc2c1CCCC2` (configuration not stated), the binding remaining, % of control stood at 41.4%.

For the compound `CN(C)S(=O)(=O)N1CCN(S(=O)(=O)N(C)C)CC1`, the binding remaining, % of control is 55.7%. `O=C(CC12CC3CC(CC(C3)C1)C2)N/N=C/c1ccc([N+](=O)[O-])o1`: the binding remaining, % of control is 70.5%.
